# Source: PubChem BioAssay
# TEAD-YAP inh – TEAD-YAP interaction inhibition. HEK-TIYL cells, TEAD-Gal4/YAP UAS-luciferase luminescence. inhibition, % at 9.12 µM. 640,000 compounds, 1.4% hits. AID 1259422; in the data active = inhibition above about 32%
# MITF inh – inhibitors of human MITF; AlphaScreen MITF homodimerization, bead proximity signal; inhibition, % at 2.6 µM; 650,000 compounds, 0.91% hits; in the data active = inhibition above about 50%
# Target sequence (O75030 whole entry, looked up): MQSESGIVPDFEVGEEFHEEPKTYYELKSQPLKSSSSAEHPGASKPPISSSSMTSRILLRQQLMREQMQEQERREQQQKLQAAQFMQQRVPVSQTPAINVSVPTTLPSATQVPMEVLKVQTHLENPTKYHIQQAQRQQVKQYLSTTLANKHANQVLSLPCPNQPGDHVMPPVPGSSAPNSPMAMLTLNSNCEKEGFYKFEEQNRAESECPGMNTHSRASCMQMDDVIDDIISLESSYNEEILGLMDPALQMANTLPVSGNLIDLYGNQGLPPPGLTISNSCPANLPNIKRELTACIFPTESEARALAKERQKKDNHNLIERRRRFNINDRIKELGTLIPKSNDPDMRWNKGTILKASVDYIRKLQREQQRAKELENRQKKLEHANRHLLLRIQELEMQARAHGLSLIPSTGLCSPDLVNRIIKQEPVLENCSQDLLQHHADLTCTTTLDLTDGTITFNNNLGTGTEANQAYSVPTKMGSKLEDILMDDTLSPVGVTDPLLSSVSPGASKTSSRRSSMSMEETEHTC
# FBW7 activator – activators of human E3 ligase FBW7. Q969H0. AlphaScreen FBW7–phospho-cyclin E peptide binding, activator screen. normalized activity (activation), % at 26.1 µM. 650,000 compounds, 0.13% hits. AID 1259310; in the data active = normalized activity above about 1.9%;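 note: purified mutant Fbw7 with reduced substrate affinity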
# GPR151 activ – human GPR151 activation; Q8TDV0; PathHunter beta-arrestin GPR151 cells, luminescence; activation, % at 11.2 µM; 650,000 compounds, 1% hits; AID 1508602; in the data active = activation above about 4.9%
# A number is an active result; n = inactive. A selection: hits, their analogues and other compounds. The true share with any hit is near 3.5%.
SMILES,TEAD-YAP inh,MITF inh,FBW7 activator,GPR151 activ
COc1ccccc1-c1nnc(Nc2nc3c(OC)cccc3s2)o1,53,n,n,n
Cc1ccc(C)n1-c1ccc(C(=O)O)cc1,n,n,n,n
C=CCOC(=O)c1[nH]c2c(c1C)C(=O)CC(c1cccs1)C2 (stereo not given),49,n,n,n
O=C(N/N=C/c1cc([N+](=O)[O-])ccc1Cl)c1cccnc1,n,n,n,n
O=C(Nc1ccc2c(c1)OC(F)(F)O2)c1cc([N+](=O)[O-])ccc1Cl,68,n,n,n
Cc1[nH]n(-c2ccccc2)c(=S)c1C=Nc1cccc(Br)c1,n,n,n,n
O=C(Nc1ccc(F)c(F)c1)c1ccc(F)c(S(=O)(=O)N2CCCc3ccccc32)c1,43,n,n,n
COc1ccc(C(=O)Nc2ccncc2)cc1[N+](=O)[O-],n,n,n,n
COc1ccc(CNc2ccc3ncc(-c4cccc(CO)c4)n3n2)cc1,33,n,n,n
CCN1CCN(C(c2cccs2)c2ccc3cccnc3c2O)CC1 (stereo not given),88,n,n,n
Cc1sc2nc(SCC(N)=O)[nH]c(=O)c2c1C,n,n,n,n
COc1ccccc1C(=O)Nc1nc2ccc3sc(C)nc3c2s1,52,n,n,n
CCOC(=O)c1c(-c2ccccc2)csc1NC(=O)CC,n,n,n,n
O=C(N/N=C/c1cc(Br)ccc1O)NC1CCCCC1,n,n,n,n
O=C(Cc1ccccc1)NC(c1ccco1)c1ccc2cccnc2c1O (stereo not given),n,n,n,n
C=CCn1c(=S)[nH]c2cc(C(=O)Nc3ccc4c(c3)CCC4)ccc2c1=O,n,n,n,n
CCN1C(=O)/C(=C\c2cc(C)n(-c3ccc(Cl)cc3)c2C)C(C(=O)OC)=C1C,n,n,7.3,n
CCOC(=O)Cn1c(=O)oc2cc(S(=O)(=O)N3CCn4c3nc3ccccc34)ccc21,n,n,n,n
O=c1cc(CSc2nc3ccsc3c(=O)n2-c2ccc(F)cc2)c2ccc(O)cc2o1,n,n,n,n
CCN(CC)c1nc(-c2ccc(C(C)(C)C)cc2)nc2ccccc12,58,n,n,n
O=C(Oc1cccc(NC(=O)c2ccco2)c1)c1ccc(F)c(S(=O)(=O)N2CCOCC2)c1,n,n,n,n
COC(=O)CSc1nnc(-c2ccc(C(C)(C)C)cc2)o1,66,n,n,n
CC(=O)c1ccc2c(c1)[C@@H]1C=CC[C@@H]1[C@H](c1cc3c(cc1Br)OCO3)N2,53,n,n,n
CCN(CC)c1ccc(C2NC(=O)c3ccccc3N2)cc1 (stereo not given),79,n,n,n
OCc1ccc(-c2cnn3c(N4CCOCC4)ccnc23)cc1,42,n,n,n
SMILES,TEAD-YAP inh,MITF inh,FBW7 activator,GPR151 activ
O=C(N/N=C/c1cc([N+](=O)[O-])ccc1O)C(=O)Nc1ccccc1OC(F)(F)C(F)F,n,n,n,n
Cc1ccc(NC(=O)C23CC4CC(C2)CC(n2cncn2)(C4)C3)cc1Cl,n,n,n,n
O=C(COc1ccccc1)Nc1ccccc1Sc1ncnc2sc3c(c12)CCCC3,n,n,n,n
COC(=O)C(C)N1C(=O)S/C(=C/c2ccc(-c3cc([N+](=O)[O-])ccc3OC)o2)C1=O (stereo not given),n,n,n,n
C=CCCC(=O)NCc1cc(NS(=O)(=O)c2ccccc2Cl)cc(C(=O)OC)c1,n,n,n,n
Cc1cccc(NC(=O)C(=O)NCC(C)CN(C)C)c1 (stereo not given),n,n,n,n
Cc1cccc(NC(=O)CN(C2=NC3CS(=O)(=O)CC3S2)c2ccccc2)c1 (stereo not given),n,n,n,n
Cc1ccn2cc(-c3ccc([N+](=O)[O-])cc3)nc2c1,n,n,n,n
O=C(NCCCN1CCOCC1)c1cc(-c2cccs2)nc2ccccc12,n,n,n,n
Cn1c(-c2ccc(Br)cc2)c[nH]c1=S,n,n,n,n
COC(CN(C)C1=NC(=O)/C(=C\c2ccc(SC)cc2)S1)OC,42,n,n,n
COc1cccc(C(O)c2nnc(-c3ccccc3)o2)c1OC (stereo not given),n,n,n,n
Fc1ccc(-c2cnc3ccc(NCc4ccccn4)nn23)cc1,51,n,n,n
COC(=O)c1ccc(CSCC(=O)c2cc(C)n(CC3CCCO3)c2C)cc1 (stereo not given),37,n,n,n
CC1CCN(C(=O)Cn2c(SCC(=O)N3CCc4ccccc43)nc3ccccc32)CC1,n,n,n,n
Cc1ccc(Cc2cnc(NC(=O)/C=C/c3ccco3)s2)cc1,58.0,n,n,n
COC(=O)c1ccc2nc(-c3ccc(F)cc3)cn2c1,42,n,n,n
O=C(N/N=C/c1ccco1)c1cc(O)c(O)c(O)c1,n,87,n,n
Cc1cc(Nc2ccc(N3CCOCC3)cc2)nc(Nc2ccncc2)n1,n,n,n,n
COc1ccc(Cc2noc(-c3ccc([N+](=O)[O-])o3)n2)cc1OC,66.7,n,n,n
CCCCCOc1ccccc1/C=C1/C(=O)ON=C1c1ccccc1,n,62,n,n
O=C1c2ccccc2-c2onc3c(N4CCCCC4)cc(Nc4ccccc4)c1c23,n,n,n,n
Cc1cc(NCCOc2ccccc2)nc(Nc2ccc(N3CCOCC3)cc2)n1,43,n,n,n
O=C(O)C1CSC(c2cccc(OCc3ccccc3Cl)c2)N1 (stereo not given),n,n,n,n
Cc1ccc2nc(-c3ccccc3)[nH]c2c1,51,n,n,n
SMILES,TEAD-YAP inh,MITF inh,FBW7 activator,GPR151 activ
CCOC(=O)c1c(NC2=NS(=O)(=O)c3ccccc32)sc2c1CCC2,n,n,n,n
CCCCN(CC)S(=O)(=O)c1ccccc1[N+](=O)[O-],47,n,n,n
Cc1ccc(-n2ncc3c(=O)n(CC(=O)N4CCC(C)CC4)cnc32)cc1C,n,n,n,n
CC(C)n1cnc2c(NC3CCN(Cc4ccccc4)CC3)nc(-c3cccc(N)c3)nc21,90.0,n,n,n
O=C(NCc1ccccc1)c1ccc2c(=O)n(-c3cccc(C(F)(F)F)c3)c(=S)[nH]c2c1,n,n,n,n
O=C(O)CNc1cc(N2CCCCC2)c2noc3c2c1C(=O)c1ccccc1-3,59,n,n,n
CCc1cccc(OCC(=O)Nc2ccc([N+](=O)[O-])cc2)c1,n,n,n,n
C=CCN(c1ccccc1)S(=O)(=O)c1ccc(F)c(C(=O)Nc2ccc(OCC)cc2)c1,39,n,n,n
O=C(N/N=C/c1cc(Cl)cc(Br)c1O)c1cccnc1,78.5,64.4,n,n
CC(=O)NC(c1ccc(Cl)cc1Cl)c1cc(Cl)c2cccnc2c1O (stereo not given),n,n,n,n
O=C(Nc1ccncc1)c1ccc(C(=O)Nc2ccncc2)cc1,n,n,n,n
CCN(CC)c1ccc2c(C)c(Cl)c(=O)oc2c1,n,n,5.8,n
O=C(NC(=S)Nc1ccc(Cl)cn1)c1cc2ccccc2o1,n,n,n,n
CC1=C(C#N)C(c2c(F)cccc2F)C(C#N)=C(C)N1,n,n,n,n
Nc1c(C(=O)N2CCOCC2)sc2nc(-c3ccccc3)cc(C(F)(F)F)c12,n,n,2.8,n
